Compound activity as filed in PubChem BioAssay.
Hits are enriched below; roughly 1.6% of the tested compounds scored in any of these assays.
KCNQ2 enhance: potentiators of rat KCNQ2 potassium channel. Potassium voltage-gated channel subfamily KQT member 2 (Rattus norvegicus), O88943. CHO-K1 KCNQ2, FluxOR thallium flux fluorescence; active compounds read high. AID 2239, 2010. 310,000 compounds, 0.54% hits. B-score at 10 µM;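 active = fluorescence ratio B-score at least 3 SD of library B-scores, with initial fluorescence B-score within 3 of them, cut at about 5.3 in these data; same plate scores as AID 2156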;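 also: B-score of peak minus minimum over baseline fluorescence ratio after K+ and Tl+ stimulus; positive B-score means potentiation of KCNQ2 with more thallium influx and brighter signal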
KCNQ2 inh: rat KCNQ2 potassium channel inhibitors, primary screen, cell-based, CHO-K1, FluxOR thallium flux, B-score; 310,000 compounds, 1.1% hits; 20 min; active compounds read low; B-score at 10 µM; Potassium voltage-gated channel subfamily KQT member 2 (Rattus norvegicus), O88943;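 active = fluorescence ratio B-score at most minus 3 library SDs, with starting brightness B-score within 2 library SDs, cut at about -5.5 in these data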
KCNQ2 inh conf: rat KCNQ2 potassium channel inhibitors, confirmation, cell-based, thallium flux; shares compounds with KCNQ2 inh; KCNQ2-expressing cells, inhibition; active compounds read low; activity change, negative = inhibition, % at 10 µM; 1,000 compounds, 57% hits; AID 493025, 2011
KCNQ1 spec: human KCNQ1 channel inhibition, counter-screen for KCNQ2 inhibitor project, cell-based, FluxOR thallium flux. shares compounds with KCNQ2 inh. 1,000 compounds, 15% hits. KCNQ1-expressing cells, FluxOR thallium flux fluorescence; active compounds read low. activity change, negative = inhibition, % at 10 µM;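 active = activity change at least 3 SD of negative controls below their mean in both duplicate wells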;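 also: CHO cells stably transfected with KCNQ1 and depolarized by potassium stimulus; peak minus minimum fluorescence over baseline after thallium addition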
Target sequence (P51787 whole entry, looked up): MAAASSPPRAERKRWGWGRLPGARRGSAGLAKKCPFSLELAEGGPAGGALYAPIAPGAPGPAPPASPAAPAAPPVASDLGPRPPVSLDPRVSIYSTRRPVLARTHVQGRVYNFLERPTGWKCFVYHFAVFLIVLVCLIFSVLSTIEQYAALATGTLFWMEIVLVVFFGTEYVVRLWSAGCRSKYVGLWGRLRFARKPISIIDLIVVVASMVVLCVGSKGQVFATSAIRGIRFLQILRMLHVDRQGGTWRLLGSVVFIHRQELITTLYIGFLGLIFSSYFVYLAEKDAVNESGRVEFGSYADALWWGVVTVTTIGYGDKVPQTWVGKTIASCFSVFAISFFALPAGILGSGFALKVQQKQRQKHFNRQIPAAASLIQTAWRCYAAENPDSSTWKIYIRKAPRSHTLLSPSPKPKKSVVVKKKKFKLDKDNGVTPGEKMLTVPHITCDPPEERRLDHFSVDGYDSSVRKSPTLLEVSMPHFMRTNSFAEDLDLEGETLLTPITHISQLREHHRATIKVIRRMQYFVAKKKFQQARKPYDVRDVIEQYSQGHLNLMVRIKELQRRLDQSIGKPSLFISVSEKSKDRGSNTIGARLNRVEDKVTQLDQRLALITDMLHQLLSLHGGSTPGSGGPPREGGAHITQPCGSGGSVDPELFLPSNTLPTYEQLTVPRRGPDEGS
CHO parental ctr: thallium flux change in parental CHO cells, counter-screen for KCNQ2 inhibitor project. shares compounds with KCNQ2 inh. active compounds read low. activity change, % at 10 µM. 1,000 compounds, 14% hits. AID 493029, 2011
KCNQ2 patch conf: rat KCNQ2 channel inhibitors, confirmation, cell-based, automated patch clamp, single concentration | shares compounds with KCNQ2 inh | KCNQ2-expressing cells, automated patch clamp current | calls only at 10 µM | 550 compounds, 49% hits
A number is an active result. Unless noted, no rule for the calls is given here.

How did COc1ccc2[nH]c3c(c2c1)CCNC3(C)CCc1ccc(Cl)nc1 (centres undefined) do in these assays?
KCNQ2 enhance: inactive; KCNQ2 inh: inactive

Results for CCOC(=O)Cn1c(CCC(=O)O)ccc1-c1ccc(F)cc1 ?
KCNQ2 enhance: inactive; KCNQ2 inh: -9.3; KCNQ2 inh conf: inactive; KCNQ1 spec: inactive; CHO parental ctr: inactive

How did CSC(SC)=C(C#N)C(=O)c1ccccc1 do in these assays?
KCNQ2 enhance: inactive; KCNQ2 inh: -7.9; KCNQ2 inh conf: inactive; KCNQ1 spec: inactive; CHO parental ctr: inactive

Results for COC(=O)c1ccc2c(=O)[nH]c(COC(=O)c3c(-c4ccccc4)noc3C)nc2c1 ?
KCNQ2 enhance: inactive; KCNQ2 inh: inactive

Results for Cc1ccccc1NC(=O)/C(=C/c1ccco1)c1ccccc1 ?
KCNQ2 inh: inactive

Results for CCOc1ccc(CCNC(=O)COC(=O)c2ccc3c(c2)OCCO3)cc1OCC ?
KCNQ2 inh: inactive

What do the screens show for `CN(CC(=O)Nc1ccccc1Sc1ccccc1)Cc1nc2ccccc2c(=O)[nH]1`?
KCNQ2 inh: inactive

What do the screens show for `CN(C)C(CNC(=O)c1coc2ccccc2c1=O)c1ccccc1` (centres undefined)?
KCNQ2 enhance: inactive; KCNQ2 inh: inactive

Results for COc1cccc(Oc2ccc(C(F)(F)F)cc2NC(=O)c2cccc(F)c2)c1 ?
KCNQ2 enhance: inactive; KCNQ2 inh: -7.1; KCNQ2 inh conf: -26%; KCNQ1 spec: inactive; CHO parental ctr: inactive; KCNQ2 patch conf: inactive

Results for CCC(C(=O)NCCc1c[nH]c2cc(OC)ccc12)c1ccccc1 (centres undefined) ?
KCNQ2 inh: inactive

What do the screens show for `Cc1ccc(S(=O)(=O)O/N=C2\CCCc3ccccc32)cc1`?
KCNQ2 enhance: inactive; KCNQ2 inh: inactive

What do the screens show for `COc1ccccc1N1CCN(C(=O)c2cc(=O)c3ccc(C)cc3o2)CC1`?
KCNQ2 enhance: inactive; KCNQ2 inh: inactive

Results for COCCCNC(=O)CNC(=S)N(Cc1ccccc1F)C1CCCCC1 ?
KCNQ2 inh: inactive

Results for Cc1cccc(OCc2nnc(SCC(=O)N3c4ccccc4CCc4ccccc43)o2)c1 ?
KCNQ2 enhance: inactive; KCNQ2 inh: -7.3; KCNQ2 inh conf: inactive; KCNQ1 spec: inactive; CHO parental ctr: inactive

How did Cc1ccc(NC(=O)C(Nc2cccc(C)c2)c2ccccc2)cc1 (centres undefined) do in these assays?
KCNQ2 enhance: inactive; KCNQ2 inh: -7.4; KCNQ2 inh conf: -28%; KCNQ1 spec: inactive; CHO parental ctr: inactive; KCNQ2 patch conf: inactive

What do the screens show for `CCc1ccc(CN(C)C(C)C(=O)NCc2ccccc2)cc1` (centres undefined)?
KCNQ2 inh: inactive

How did CCN(c1ccccc1)c1nc(C#N)nc(N(CC)c2ccccc2)n1 do in these assays?
KCNQ2 enhance: inactive; KCNQ2 inh: -6.7; KCNQ2 inh conf: -30%; KCNQ1 spec: inactive; CHO parental ctr: inactive; KCNQ2 patch conf: inactive

How did CC1CCN(CC(=O)Nc2nc(-c3ccccc3)cs2)CC1 do in these assays?
KCNQ2 enhance: inactive; KCNQ2 inh: -7.3; KCNQ2 inh conf: inactive; KCNQ1 spec: inactive; CHO parental ctr: inactive

What do the screens show for `Cc1ccccc1CC1(CO)CCCN(C(=O)CCC(=O)c2ccccc2)C1` (centres undefined)?
KCNQ2 enhance: inactive; KCNQ2 inh: -8.6; KCNQ2 inh conf: -30%; KCNQ1 spec: inactive; CHO parental ctr: inactive; KCNQ2 patch conf: active

How did CC(=O)Nc1ccccc1OCC(=O)NC(C)c1ccccc1 (centres undefined) do in these assays?
KCNQ2 enhance: inactive; KCNQ2 inh: inactive

How did CCOC(=O)Cc1cc(=O)n2[nH]c(C(C)(C)C)cc2n1 do in these assays?
KCNQ2 inh: inactive

Results for O=C(OCc1ccccc1Cl)c1cccnc1Cl ?
KCNQ2 inh: inactive

What do the screens show for `CC(=O)NCCc1c[nH]c2ccc(OCC(O)CNC(C)(C)C)cc12` (centres undefined)?
KCNQ2 enhance: inactive; KCNQ2 inh: inactive

How did CCOC(=O)c1c(NC(=O)CCc2ccc(CC)o2)sc(C)c1C do in these assays?
KCNQ2 enhance: inactive; KCNQ2 inh: -8.2; KCNQ2 inh conf: inactive; KCNQ1 spec: inactive; CHO parental ctr: inactive

How did COc1ccc(C(=O)Nc2cc(OC)ccc2OC)cc1 do in these assays?
KCNQ2 enhance: inactive; KCNQ2 inh: inactive

What do the screens show for `Cc1ccc(-c2cc(C(=O)N3CC(C)OC(C)C3)c3ccccc3n2)o1` (centres undefined)?
KCNQ2 enhance: inactive; KCNQ2 inh: -11; KCNQ2 inh conf: -33%; KCNQ1 spec: inactive; CHO parental ctr: inactive; KCNQ2 patch conf: active

What do the screens show for `CCC(=O)N1CCc2cc(S(=O)(=O)NCCC(=O)NC3CCCCCC3)ccc21`?
KCNQ2 enhance: inactive; KCNQ2 inh: inactive

What do the screens show for `Cc1ccccc1C1NC(=O)Cc2ccccc21` (centres undefined)?
KCNQ2 enhance: inactive; KCNQ2 inh: inactive

What do the screens show for `O=C(Cn1ncc2c(=O)oc3ccccc3c21)NCC1CCCO1` (centres undefined)?
KCNQ2 enhance: inactive; KCNQ2 inh: inactive

What do the screens show for `COc1ccccc1N1CCN(C2=Nc3cccc4cccc2c34)CC1`?
KCNQ2 enhance: inactive; KCNQ2 inh: -9; KCNQ2 inh conf: -34%; KCNQ1 spec: inactive; CHO parental ctr: inactive; KCNQ2 patch conf: active

What do the screens show for `O=[N+]([O-])c1ccccc1S(=O)(=O)Nc1ccc2c(c1)OCCO2`?
KCNQ2 inh: inactive

What do the screens show for `CCn1nc(C)c(CNC(=O)C2CCC(=O)N(Cc3ccc(Cl)cc3)C2)c1C` (centres undefined)?
KCNQ2 inh: inactive

Results for COc1cccc(Oc2ccc(C(F)(F)F)cc2NC(=O)C2=COCCO2)c1 ?
KCNQ2 enhance: inactive; KCNQ2 inh: -7.5; KCNQ2 inh conf: inactive; KCNQ1 spec: inactive; CHO parental ctr: inactive

What do the screens show for `CCc1noc(C)c1C(=O)Nc1ccc(Cl)c(S(=O)(=O)N2CCCCC2)c1`?
KCNQ2 enhance: inactive; KCNQ2 inh: inactive

How did C[C@H](CO)NC(=O)[C@H](C)[C@H]1C[C@]1(C)[C@H](NC(=O)OCc1ccccc1)c1ccccc1 do in these assays?
KCNQ2 enhance: inactive; KCNQ2 inh: inactive

Results for COC(=O)C(Cc1ccccc1)NCC(=O)Nc1cccc(Cl)c1C (centres undefined) ?
KCNQ2 enhance: inactive; KCNQ2 inh: -8.2; KCNQ2 inh conf: -36%; KCNQ1 spec: inactive; CHO parental ctr: inactive; KCNQ2 patch conf: active

Results for CCOC(=O)N1CCC(n2c(SCC(=O)NCCC3=CCCCC3)nc3ccccc3c2=O)CC1 ?
KCNQ2 enhance: inactive; KCNQ2 inh: -7.5; KCNQ2 inh conf: inactive; KCNQ1 spec: inactive; CHO parental ctr: inactive
